Targets with a hit are over-represented here; the source holds about 8,800 in all. About 0.5% of all pairs of compound and target were hits.
Experiments:
Test in all cases: log2 fold change, soluble protein after heating vs DMSO (PISA); higher = thermal stabilisation; K562 lysate, 10 uM; active = over 0.2 and 3.5 SD of the protein, either way, in both replicates (recomputed)
erlotinib = compound: C#Cc1cccc(Nc2ncnc3cc(OCCOC)c(OCCOC)cc23)c1 [erlotinib]
Method in brief: (§1)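 A 30 min treatment with 10 μM compound was applied to crude K562 extract at 1 mg/mL protein in PBS pH 7.4 with 1 mM MgCl2. Heating for 3 min spanned 48°C-58°C, after which aliquots were pooled, adjusted to 0.5% NP-40 at 4°C and spun at 21,000xg for 90 min. TMTpro 16plex LC-MS/MS of the supernatant, with channel sums equalised, gave values recorded as log-two fold change in thermal stability against solvent controls, from duplicates.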

[1] = compound: C/C(=N\NC(=O)C1=CC(=CC=C1)S(=O)(=O)N2CCOCC2)/C3=C(C=CC(=C3)Cl)O
Method in brief: as §1

[2] = compound: C1=CC(=CC=C1C2=NC3=C(N2)C=C(C=C3)C(=O)N)OC4=CC=C(C=C4)Cl
Method in brief: as §1

[3] = compound: C1=CC2=C(C=CC(=C2)/C=C\3/C(=O)NC(=NCC4=CC=CS4)S3)N=C1
Method in brief: as §1

[4] = compound: C1=CC2=NC=CN=C2C=C1/C=C/3\C(=O)NC(=O)S3
Method in brief: as §1

[5] = compound: C1=CC=C(C=C1)C2=NC(=C(N2)C3=CC=NC=C3)C4=CC(=C(C=C4)Cl)O
Method in brief: as §1

[6] = compound: C1=CC=C2C(=C1)C3=NNC4=CC=CC(=C43)C2=O
Method in brief: as §1

[7] = compound: C1CCN(C1)C(=O)NC2=CC=CC(=C2)NC3=NC=C(C(=N3)NCCC4=CN=CN4)Br
Method in brief: as §1

[8] = compound: C1CN(CCC1(CC2=CC=C(C=C2)Cl)N)C3=NC=NC4=C3C=CN4
Method in brief: as §1

IRAK-1-4 Inhibitor I = compound: C1COCCN1CCN2C3=CC=CC=C3N=C2NC(=O)C4=CC(=CC=C4)[N+](=O)[O-] [IRAK-1-4 Inhibitor I]
Method in brief: as §1

ibrutinib = compound: C=CC(=O)N1CCC[C@@H](n2nc(-c3ccc(Oc4ccccc4)cc3)c3c(N)ncnc32)C1 [ibrutinib]
Method in brief: as §1

[9] = compound: CC(=O)c1cnc2ccc(-c3cc(Cl)c(O)c(Cl)c3)nc2c1N[C@H]1CC[C@H](CN(C)C)CC1
Method in brief: as §1

ralimetinib = compound: CC(C)(C)Cn1c(N)nc2ccc(-c3[nH]c(C(C)(C)C)nc3-c3ccc(F)cc3)nc21 [ralimetinib]
Method in brief: as §1

[10] = compound: CC(C)(O)CC(=O)NCCn1ccc2ncnc(Nc3ccc(Oc4cccc(C(F)(F)F)c4)c(Cl)c3)c21
Method in brief: as §1

[11] = compound: CC(C)C1=C2N=C(C=C(N2N=C1)NCC3=CC=CC=C3)NCCCCCCN
Method in brief: as §1

[12] = compound: CC1=C(C(CC(=O)N1)C2=CC=C(C=C2)C(F)(F)F)C(=O)NC3=C(C=C4C(=C3)C=NN4)F
Method in brief: as §1

[13] = compound: CC1=C(C2=C(C=C1)C(=O)C3=CC=CC=C3N2CCCN)C
Method in brief: as §1

[14] = compound: CC1=C(C=C(C=C1)NC(=O)C2=CC(=CC=C2)C(C)(C)C#N)NC3=CC4=C(C=C3)N=CN(C4=O)C
Method in brief: as §1

[15] = compound: CC1=C(C=C(C=C1)NC(=O)C2=CC(=CC=C2)N(C)C)NC(=O)C3=CC=C(C=C3)O
Method in brief: as §1

[16] = compound: CC1=CC=C(C=C1)SC2=C3C=C(SC3=CN=C2)C(=O)N
Method in brief: as §1

Measured: log2 fold change

PDXDC1 (UniProt Q6P996)
inactive: erlotinib -0.012 | [1] 0.008 | [2] -0.095 | [3] 0.034 | [4] 0.013 | [5] -0.005 | [6] 0.024 | [7] -0.011 | [8] -0.024 | IRAK-1-4 Inhibitor I -0.006 | ibrutinib -0.006 | [9] 0.051 | ralimetinib 0.071 | [10] -0.017 | [11] 0.001 | [12] 0.014 | [13] -0.024 | [14] -0.019 | [15] 0.024 | [16] 0.022

PIM1 isoform 2 (UniProt P11309)
Sequence of UniProt P11309 (P11309 whole entry, looked up): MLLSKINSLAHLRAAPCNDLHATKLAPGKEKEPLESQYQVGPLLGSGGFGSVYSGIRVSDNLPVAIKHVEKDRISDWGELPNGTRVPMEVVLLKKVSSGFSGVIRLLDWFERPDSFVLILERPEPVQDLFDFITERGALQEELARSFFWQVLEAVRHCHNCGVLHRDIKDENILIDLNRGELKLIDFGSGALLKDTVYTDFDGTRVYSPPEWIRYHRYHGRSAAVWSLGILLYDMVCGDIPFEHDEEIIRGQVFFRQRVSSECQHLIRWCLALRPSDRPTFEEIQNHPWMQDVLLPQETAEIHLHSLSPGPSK
inactive: erlotinib 0.118 | [1] -0.106 | [2] -0.164 | [3] 0.028 | [4] 0.238 | [5] 0.123 | [6] -0.034 | [7] -0.077 | [8] 0.02 | IRAK-1-4 Inhibitor I -0.076 | ibrutinib -0.138 | ralimetinib 0.042 | [10] 0.122 | [11] -0.038 | [12] -0.014 | [13] 0.054 | [14] 0.01 | [15] 0.054

PDCD6IP isoform 2 (UniProt Q8WUM4)
Sequence of UniProt Q8WUM4 (Q8WUM4 whole entry, looked up): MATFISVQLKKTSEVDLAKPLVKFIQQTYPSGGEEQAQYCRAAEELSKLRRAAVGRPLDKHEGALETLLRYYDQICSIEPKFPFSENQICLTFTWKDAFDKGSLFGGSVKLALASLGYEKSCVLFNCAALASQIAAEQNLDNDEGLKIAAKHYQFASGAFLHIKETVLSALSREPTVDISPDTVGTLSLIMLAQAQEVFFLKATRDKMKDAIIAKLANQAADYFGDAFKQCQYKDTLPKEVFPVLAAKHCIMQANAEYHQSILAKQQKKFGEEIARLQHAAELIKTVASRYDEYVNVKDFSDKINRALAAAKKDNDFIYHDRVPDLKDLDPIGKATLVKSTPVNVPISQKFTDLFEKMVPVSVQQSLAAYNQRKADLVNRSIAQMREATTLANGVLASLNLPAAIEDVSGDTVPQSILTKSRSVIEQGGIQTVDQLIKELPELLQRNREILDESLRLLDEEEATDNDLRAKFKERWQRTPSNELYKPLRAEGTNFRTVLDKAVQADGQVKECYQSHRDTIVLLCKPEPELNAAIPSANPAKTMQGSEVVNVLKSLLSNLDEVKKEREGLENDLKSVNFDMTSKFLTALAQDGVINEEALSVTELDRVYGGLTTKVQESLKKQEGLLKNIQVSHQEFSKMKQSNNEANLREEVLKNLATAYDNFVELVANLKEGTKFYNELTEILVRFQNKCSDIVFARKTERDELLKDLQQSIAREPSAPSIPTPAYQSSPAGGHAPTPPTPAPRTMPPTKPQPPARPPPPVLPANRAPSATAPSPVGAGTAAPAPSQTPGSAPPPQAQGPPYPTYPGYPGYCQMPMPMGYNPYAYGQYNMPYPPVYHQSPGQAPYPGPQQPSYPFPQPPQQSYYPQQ
inactive: erlotinib 0.027 | [1] 0.046 | [2] 0.009 | [3] 0.01 | [4] -0.02 | [5] 0.007 | [6] -0.007 | [7] 0.002 | [8] 0.007 | IRAK-1-4 Inhibitor I -0.002 | ibrutinib -0.035 | [9] 0.009 | ralimetinib 0.003 | [10] 0.025 | [11] 0.013 | [12] -0.006 | [13] 0.046 | [14] -0.013 | [15] 0.029 | [16] 0.016

PRKD3 (UniProt O94806)
Sequence of UniProt O94806 (O94806 whole entry, looked up): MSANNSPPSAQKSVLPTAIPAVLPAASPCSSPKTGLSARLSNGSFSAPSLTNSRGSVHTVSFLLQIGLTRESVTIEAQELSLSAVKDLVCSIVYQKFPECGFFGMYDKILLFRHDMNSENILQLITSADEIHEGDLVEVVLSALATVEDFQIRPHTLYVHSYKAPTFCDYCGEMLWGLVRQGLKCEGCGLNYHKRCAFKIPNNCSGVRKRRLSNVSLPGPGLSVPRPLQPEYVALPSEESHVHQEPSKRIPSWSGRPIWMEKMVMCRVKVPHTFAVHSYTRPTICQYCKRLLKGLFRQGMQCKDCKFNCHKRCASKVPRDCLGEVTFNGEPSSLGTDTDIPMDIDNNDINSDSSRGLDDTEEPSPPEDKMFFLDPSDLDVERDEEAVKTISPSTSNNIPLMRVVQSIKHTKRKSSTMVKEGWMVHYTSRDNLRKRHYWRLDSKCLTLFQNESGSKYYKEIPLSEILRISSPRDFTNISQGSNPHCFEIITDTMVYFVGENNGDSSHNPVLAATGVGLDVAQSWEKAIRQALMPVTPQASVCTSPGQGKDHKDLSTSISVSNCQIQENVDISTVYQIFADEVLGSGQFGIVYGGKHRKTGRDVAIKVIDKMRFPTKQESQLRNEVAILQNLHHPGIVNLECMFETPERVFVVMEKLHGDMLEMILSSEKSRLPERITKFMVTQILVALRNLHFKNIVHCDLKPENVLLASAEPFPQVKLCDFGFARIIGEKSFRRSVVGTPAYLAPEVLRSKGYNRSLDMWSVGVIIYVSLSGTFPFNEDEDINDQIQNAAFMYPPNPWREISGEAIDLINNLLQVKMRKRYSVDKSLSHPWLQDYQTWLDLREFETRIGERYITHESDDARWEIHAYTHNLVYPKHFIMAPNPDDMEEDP
inactive: erlotinib -0.041 | [1] 0.105 | [2] -0.123 | [3] -0.145 | [4] 0.039 | [5] 0.115 | [6] 0.123 | [7] -0.163 | [8] -0.115 | IRAK-1-4 Inhibitor I 0.053 | ibrutinib -0.112 | [9] 0.054 | ralimetinib -0.164 | [10] -0.052 | [11] 0.03 | [12] 0.039 | [14] -0.068 | [15] -0.022 | [16] -0.077

PHGDH (UniProt O43175)
Sequence of UniProt O43175 (O43175 whole entry, looked up): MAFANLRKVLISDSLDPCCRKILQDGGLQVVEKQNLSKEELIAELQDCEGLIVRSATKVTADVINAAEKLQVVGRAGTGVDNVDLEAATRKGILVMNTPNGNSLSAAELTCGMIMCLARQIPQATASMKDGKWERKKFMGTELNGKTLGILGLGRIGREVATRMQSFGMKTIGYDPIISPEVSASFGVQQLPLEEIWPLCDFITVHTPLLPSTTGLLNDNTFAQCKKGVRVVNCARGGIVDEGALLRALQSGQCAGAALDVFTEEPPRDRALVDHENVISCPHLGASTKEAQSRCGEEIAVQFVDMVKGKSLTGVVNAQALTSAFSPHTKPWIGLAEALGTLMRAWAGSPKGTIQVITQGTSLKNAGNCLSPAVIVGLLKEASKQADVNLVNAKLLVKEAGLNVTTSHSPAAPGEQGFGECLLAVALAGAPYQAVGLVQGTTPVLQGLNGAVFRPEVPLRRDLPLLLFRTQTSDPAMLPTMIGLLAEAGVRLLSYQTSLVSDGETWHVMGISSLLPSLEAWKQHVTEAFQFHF
inactive: erlotinib 0.033 | [1] 0.155 | [2] 0.05 | [3] -0.222 | [4] -0.092 | [5] -0.012 | [6] 0.04 | [7] 0.045 | [8] 0.021 | IRAK-1-4 Inhibitor I 0.011 | ibrutinib 0.03 | [9] 0.021 | ralimetinib 0.013 | [10] 0.028 | [11] 0.012 | [12] -0.003 | [13] 0.013 | [14] -0.004 | [15] -0.012 | [16] 0.029

PPP2R5C isoform 5 (UniProt Q13362)
inactive: erlotinib -0.013 | [1] -0.025 | [2] -0.009 | [3] -0.025 | [4] 0.016 | [5] -0.002 | [6] -0.039 | [7] 0.01 | [8] 0.027 | IRAK-1-4 Inhibitor I 0.013 | ibrutinib -0.002 | [9] 0.012 | ralimetinib -0.021 | [10] -0.036 | [11] -0.037 | [12] -0.038 | [13] 0.02 | [14] 0.002 | [15] 0.014 | [16] 0.037

PTGS1 isoform 6 (UniProt P23219)
inactive: erlotinib -0.044 | [1] 0.118 | [2] 0.033 | [3] -0.105 | [4] -0.005 | [5] 0.086 | [6] -0.03 | [7] 0.008 | [8] -0.025 | IRAK-1-4 Inhibitor I 0.061 | ibrutinib 0.109 | [9] 0.022 | ralimetinib -0.001 | [10] -0.075 | [11] -0.043 | [12] 0.023 | [13] -0.039 | [14] 0.023 | [15] -0.011 | [16] -0.026

PKN1 isoform 2 (UniProt Q16512)
Sequence of UniProt Q16512 (Q16512 whole entry, looked up): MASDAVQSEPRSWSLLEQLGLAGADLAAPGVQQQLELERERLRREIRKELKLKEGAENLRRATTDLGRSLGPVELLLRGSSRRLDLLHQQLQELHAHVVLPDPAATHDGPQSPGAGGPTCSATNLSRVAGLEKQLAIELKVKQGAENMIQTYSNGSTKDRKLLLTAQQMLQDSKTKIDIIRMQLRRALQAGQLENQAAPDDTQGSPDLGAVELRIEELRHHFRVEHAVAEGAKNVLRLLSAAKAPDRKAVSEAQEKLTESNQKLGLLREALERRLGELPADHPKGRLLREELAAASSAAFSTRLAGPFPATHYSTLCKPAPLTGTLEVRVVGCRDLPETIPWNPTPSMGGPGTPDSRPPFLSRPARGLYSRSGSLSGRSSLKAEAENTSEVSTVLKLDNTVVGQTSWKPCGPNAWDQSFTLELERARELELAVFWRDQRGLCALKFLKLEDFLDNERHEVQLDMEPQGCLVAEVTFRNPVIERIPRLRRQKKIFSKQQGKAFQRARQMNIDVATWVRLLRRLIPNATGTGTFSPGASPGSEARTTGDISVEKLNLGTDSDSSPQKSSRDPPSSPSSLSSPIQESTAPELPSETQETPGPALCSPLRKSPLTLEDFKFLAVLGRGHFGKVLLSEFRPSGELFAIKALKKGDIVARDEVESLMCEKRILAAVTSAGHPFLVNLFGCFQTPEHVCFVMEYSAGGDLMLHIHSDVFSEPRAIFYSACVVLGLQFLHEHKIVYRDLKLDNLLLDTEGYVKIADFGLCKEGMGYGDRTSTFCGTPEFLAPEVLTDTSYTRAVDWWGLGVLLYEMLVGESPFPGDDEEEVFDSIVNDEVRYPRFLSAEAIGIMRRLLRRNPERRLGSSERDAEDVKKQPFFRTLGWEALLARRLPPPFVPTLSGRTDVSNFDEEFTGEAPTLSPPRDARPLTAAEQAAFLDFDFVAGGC
inactive: erlotinib -0.014 | [1] 0.007 | [2] 0.018 | [3] -0.048 | [4] -0.042 | [5] -0.004 | [6] -0.175 | [7] -0.191 | [8] -0.203 | IRAK-1-4 Inhibitor I -0.174 | ibrutinib 0.011 | [9] -0.107 | ralimetinib -0.001 | [10] 0.008 | [11] 0.006 | [12] 0.091 | [13] 0.021 | [14] 0.048 | [15] 0.035 | [16] 0.05

PUF60 isoform 2 (UniProt Q9UHX1)
Sequence of UniProt Q9UHX1 (Q9UHX1 whole entry, looked up): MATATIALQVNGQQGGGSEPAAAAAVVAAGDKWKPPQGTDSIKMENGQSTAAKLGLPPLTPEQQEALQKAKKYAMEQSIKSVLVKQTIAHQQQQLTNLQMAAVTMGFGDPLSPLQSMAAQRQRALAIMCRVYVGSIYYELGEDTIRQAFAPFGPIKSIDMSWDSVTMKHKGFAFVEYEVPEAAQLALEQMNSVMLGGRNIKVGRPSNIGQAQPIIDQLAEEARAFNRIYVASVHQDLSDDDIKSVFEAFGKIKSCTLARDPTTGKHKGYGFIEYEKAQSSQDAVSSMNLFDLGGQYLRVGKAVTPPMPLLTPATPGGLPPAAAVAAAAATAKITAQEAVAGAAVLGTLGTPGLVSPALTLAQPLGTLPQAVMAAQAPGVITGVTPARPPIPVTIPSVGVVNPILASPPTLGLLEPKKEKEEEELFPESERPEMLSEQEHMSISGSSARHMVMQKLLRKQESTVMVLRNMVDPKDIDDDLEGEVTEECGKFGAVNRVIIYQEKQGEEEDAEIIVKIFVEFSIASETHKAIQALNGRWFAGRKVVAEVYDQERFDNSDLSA
inactive: erlotinib 0.102 | [1] -0.094 | [2] 0.083 | [3] -0.019 | [4] -0.064 | [5] -0.088 | [6] -0.005 | [7] -0.045 | [8] 0.033 | IRAK-1-4 Inhibitor I -0.011 | ibrutinib 0.153 | [9] -0.049 | ralimetinib 0.045 | [10] 0.004 | [11] -0.174 | [12] -0.021 | [14] 0.032 | [15] -0.036 | [16] 0.013

PUS1 (UniProt Q9Y606)
Sequence of UniProt Q9Y606 (Q9Y606 whole entry, looked up): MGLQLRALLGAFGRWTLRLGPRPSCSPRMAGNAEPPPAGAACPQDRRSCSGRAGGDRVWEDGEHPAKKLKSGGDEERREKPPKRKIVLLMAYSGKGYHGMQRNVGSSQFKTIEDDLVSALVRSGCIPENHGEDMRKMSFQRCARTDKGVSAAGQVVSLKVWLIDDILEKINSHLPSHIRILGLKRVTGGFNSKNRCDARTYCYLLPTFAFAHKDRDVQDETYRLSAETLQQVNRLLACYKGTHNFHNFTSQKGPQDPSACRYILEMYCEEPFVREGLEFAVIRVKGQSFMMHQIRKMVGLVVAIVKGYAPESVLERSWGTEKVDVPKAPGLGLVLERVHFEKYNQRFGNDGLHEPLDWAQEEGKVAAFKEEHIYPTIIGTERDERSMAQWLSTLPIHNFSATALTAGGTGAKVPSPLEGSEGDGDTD
inactive: erlotinib 0.033 | [1] -0.174 | [2] 0.007 | [3] 0.01 | [4] 0.024 | [5] 0.005 | [6] -0.06 | [7] 0.016 | [8] -0.021 | IRAK-1-4 Inhibitor I 0.004 | ibrutinib 0.006 | [9] 0.004 | ralimetinib 0.013 | [10] -0.006 | [11] 0.005 | [12] -0.009 | [13] -0.032 | [14] 0.028 | [15] 0.031 | [16] -0.021

PPP2R5B (UniProt Q15173)
inactive: erlotinib -0.026 | [1] 0.038 | [2] 0.056 | [3] -0.106 | [4] 0.123 | [5] 0 | [6] 0.052 | [7] -0.051 | [8] -0.042 | IRAK-1-4 Inhibitor I 0.016 | ibrutinib 0.042 | [9] 0.033 | ralimetinib 0 | [10] -0.046 | [11] -0.055 | [13] 0.009 | [14] 0.026 | [15] 0.08 | [16] -0.053

PRKACB isoform 2 (UniProt P22694)
inactive: erlotinib -0.033 | [1] -0.03 | [2] -0.03 | [3] 0.04 | [4] -0.028 | [5] -0.019 | [6] 0.129 | IRAK-1-4 Inhibitor I 0.009 | ibrutinib -0.006 | ralimetinib 0.033 | [10] -0.03 | [11] -0.013 | [12] 0.025 | [13] -0.014 | [14] -0.037 | [15] 0.014 | [16] -0.024
active: [7] 0.352 | [8] 0.354 | [9] 0.693

PLA2G4B isoform 6 (UniProt P0C869)
inactive: erlotinib 0.099 | [1] 0.064 | [2] 0.048 | [3] -0.099 | [4] 0.023 | [5] 0.062 | [6] -0.021 | [7] -0.011 | [8] 0.026 | IRAK-1-4 Inhibitor I 0.065 | ibrutinib -0.029 | [9] -0.046 | ralimetinib -0.17 | [10] -0.15 | [11] 0 | [12] -0.047 | [13] -0.149 | [14] 0.34 | [15] -0.005 | [16] -0.052

PPM1H (UniProt Q9ULR3)
inactive: erlotinib -0.048 | [1] -0.045 | [3] 0.021 | [4] -0.049 | [5] 0.009 | [6] 0.011 | [7] -0.039 | [8] 0.101 | IRAK-1-4 Inhibitor I 0.037 | ibrutinib 0.058 | [9] -0.032 | ralimetinib -0.008 | [10] -0.035 | [11] 0.019 | [13] -0.028 | [14] 0.048 | [15] -0.007 | [16] 0.02
active: [2] 0.25

PRIM2 (UniProt P49643)
Sequence of UniProt P49643 (P49643 whole entry, looked up): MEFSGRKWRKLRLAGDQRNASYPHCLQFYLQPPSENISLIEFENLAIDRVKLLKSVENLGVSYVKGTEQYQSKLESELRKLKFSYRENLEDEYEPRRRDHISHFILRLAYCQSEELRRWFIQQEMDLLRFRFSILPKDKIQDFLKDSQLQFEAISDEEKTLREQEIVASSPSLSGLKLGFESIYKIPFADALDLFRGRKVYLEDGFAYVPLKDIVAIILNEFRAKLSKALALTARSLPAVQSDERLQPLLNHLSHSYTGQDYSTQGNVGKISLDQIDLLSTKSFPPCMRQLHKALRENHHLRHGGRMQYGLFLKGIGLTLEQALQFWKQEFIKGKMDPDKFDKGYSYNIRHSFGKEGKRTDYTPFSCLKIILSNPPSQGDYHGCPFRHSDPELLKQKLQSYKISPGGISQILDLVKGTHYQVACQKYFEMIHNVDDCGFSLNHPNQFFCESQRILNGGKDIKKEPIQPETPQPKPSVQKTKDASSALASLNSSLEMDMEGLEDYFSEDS
inactive: erlotinib 0.05 | [1] -0.12 | [2] 0.032 | [3] 0.007 | [4] -0.006 | [5] 0.011 | [6] 0.005 | [7] -0.016 | [8] 0.017 | IRAK-1-4 Inhibitor I 0.027 | ibrutinib 0.067 | [9] -0.05 | ralimetinib 0.041 | [10] -0.025 | [11] -0.001 | [12] 0.015 | [13] -0.043 | [14] 0.028 | [15] 0.054 | [16] 0.009

PRRC2A (UniProt P48634)
inactive: erlotinib -0.026 | [1] -0.018 | [2] 0.073 | [3] -0.002 | [4] 0.006 | [5] -0.09 | [6] 0.014 | [7] 0.01 | [8] 0.006 | IRAK-1-4 Inhibitor I 0.026 | ibrutinib 0.006 | [9] -0.014 | ralimetinib -0.01 | [10] -0.02 | [11] 0.002 | [12] 0.015 | [13] -0.003 | [15] 0.003 | [16] -0.026
active: [14] -0.26

— the supplement of paper PMC10849652
